Data reported in PubChem BioAssay (EPA / NIEHS).
Records with an inconclusive call do not appear. Active and inactive are the calls of the source. Rule for the calls: active = hit-call score of the fitted dose curve at least 0.9, where 1 is the maximum; inconclusive = response in the unintended direction; inactive = score below 0.9.

Assay: Tanguay_ZF_120hpf_SWIM_legacy: (Legacy) Oregon State University Tanguay Lab 120 Hour Post-fertilization zebrafish Assay for Swim Bladder Malformation (AID 2283654);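 note: swim bladder malformation in each larva scored yes or no under brightfield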
Description: Tanguay_ZF_120hpf_legacy is a whole embryo, multiplexed endpoint assay using zebrafish larvae exposed for 120 hours post fertilization on a 96-well plate.Tanguay_ZF_120hpf_SWIM_legacy is one of one assay component(s) measured or calculated from the Tanguay_ZF_120hpf_legacy assay. It is designed to make measurements of zebrafish development as detected with brightfield microscopy of developing zebrafish embryos.Data from the assay component Tanguay_ZF_120hpf_SWIM_legacy was analyzed into 1 assay endpoints. This assay endpoint, Tanguay_ZF_120hpf_SWIM_legacy, was analyzed in the positive analysis fitting direction relative to DMSO as the negative control and baseline of activity. Using a type of morphology reporter, gain-of-signal activity can be used to understand changes in developmentals as they relate to the whole embryo. To generalize the intended target to other relatable targets, this assay endpoint is annotated to the zebrafish development intended target family, where the subfamily is swim bladder morphogenesis.
Zebrafish husbandry: Tropical 5D wild-type adult zebrafish were housed in at an approximate density of 1000 per 100 gallon tank at the Sinnhuber Aquatic Research Laboratory, Oregon State University, Corvallis, OR. Each tank was kept at standard laboratory conditions of 28C on a 14-h light/10-h dark photoperiod in fish water consisting of reverse osmosis water supplemented with a commercially available salt (Instant Ocean). Spawning funnels were placed into the tanks the night prior, and embryos were collected and staged. To increase bioavailability, the chorion was enzymatically removed using pronase (63.6mg/ml, >/= 3.5U/mg, Sigma-Aldrich: P5147) at 4 hours post fertilization (hpf) using a custom automated dechorionator.Chemical exposures: Six hpf dechorionated embryos were placed 1 embryo per well in a 96-well plate prefilled with 90 ul of EM using automated embryo placement systems (AEPS). Ten microliters of each row of dilution plate 2 was added to 2 exposure plates. The final DMSO concentration used was 0.64% (vol/vol). Thirty-two embryos were also exposed to 5uM trimethyltin chloride (positive control). Plates were sealed to prevent evaporation and foil covered to reduce light exposure and kept in a 28C incubator. Embryos were statically exposed until 120 hpf. At 24 hpf, embryos were assessed for photomotor response using a custom photomotor response analysis tool (PRAT) and for developmental toxicity endpoints (MO24: mortality at 24 hpf, DP: developmental progression, SM: spontaneous movement, and NC: notochord distortion). At 120 hpf, locomotor activity was measured using Viewpoint Zebralab and assessed for 18 endpoints. Zebrafish acquisition and analysis program (ZAAP), a custom program designed to inventory, acquire, and manage zebrafish data, was used to collect developmental endpoints as either present or absent (i.e., binary responses were recorded). If mortality occurred for an embryo (at either 24 or 120 hpf), the non-mortality endpoints were not measured.

**Q.** Which outcome does the source give for `CCC(C)(C)C1CCC(O)CC1` (stereo not given) here?
**A.** inactive

**Q.** Which outcome does the source give for `CCCCCCCCOC(=O)CCCCCCCCC(=O)OCCCCCCCC` here?
**A.** inactive

**Q.** With `CCN(CC)CCNc1ccc(CNC=O)c2sc3ccc(OC)cc3c(=O)c12` as the molecule, how does the outcome read?
**A.** inactive

**Q.** For `CCCCCCCCCCCCN1CCCC1=O`, which outcome is on record?
**A.** inactive

**Q.** Which outcome does the source give for `CC(C)(C)c1cccc(C(C)(C)C)c1O` here?
**A.** inactive

**Q.** With `O=C(O)Cc1cc(I)c(Oc2cc(I)c(O)c(I)c2)c(I)c1` as the molecule, how does the outcome read?
**A.** inactive

**Q.** Which outcome does the source give for `CCCCCCCCCCCCCCCS(=O)(=O)Oc1ccccc1` here?
**A.** inactive

**Q.** For `c1ccc2c(c1)Cc1ccccc1-2`, which outcome is on record?
**A.** inactive

**Q.** For `Cc1cc(CCN2CCN(c3nsc4ccccc34)CC2)cc2c1NC(=O)CC2(C)C`, which AC50 is on record?
**A.** 3.82 µM (active)

**Q.** With `Oc1cccc(O)c1` as the molecule, how does the outcome read?
**A.** inactive

**Q.** For `CN1CCC[C@H]1c1cccnc1`, which outcome is on record?
**A.** inactive

**Q.** Which outcome does the source give for `OC1CCCCC1` here?
**A.** inactive

**Q.** Which outcome does the source give for `CCOC(=O)CC(O)(CC(=O)OCC)C(=O)OCC` here?
**A.** inactive

**Q.** Which outcome does the source give for `C=C(C)C(=O)OCCC(F)(F)C(F)(F)C(F)(F)C(F)(F)C(F)(F)C(F)(F)F` here?
**A.** inactive

**Q.** With `Cc1cc(C)c(O)c(C)c1` as the molecule, how does the outcome read?
**A.** inactive

**Q.** With `CCCCCCC(=O)O` as the molecule, how does the outcome read?
**A.** inactive

**Q.** With `CC(C)(C)CC(C)(C)c1ccc(O)c(-n2nc3ccccc3n2)c1` as the molecule, how does the outcome read?
**A.** inactive

**Q.** For `CCCCC(CC)COC(=O)CCCCC(=O)OCc1ccccc1` (stereo not given), which outcome is on record?
**A.** inactive

**Q.** With `C#C[C@]1(O)CC[C@H]2[C@@H]3CCC4=CC(=O)CC[C@@H]4[C@H]3CC[C@@]21C` as the molecule, how does the outcome read?
**A.** inactive

**Q.** For `NC(=O)N(O)[C@@H]1C=C[C@H](Oc2cccc(Oc3ccc(F)cc3)c2)C1`, which outcome is on record?
**A.** inactive

**Q.** With `Cc1oc(-c2ccccc2)nc1CCOc1ccc(C[C@H](Nc2ccccc2C(=O)c2ccccc2)C(=O)O)cc1` as the molecule, how does the outcome read?
**A.** inactive

**Q.** Which AC50 does the source give for `CCc1nn(C2CCCCC2)c2cc(C3(C#N)CCC(C(=O)O)CC3)ccc12` (stereo not given) here?
**A.** 0.419 µM (active)

**Q.** With `COc1ccc([N+](=O)[O-])cc1N` as the molecule, how does the outcome read?
**A.** inactive

**Q.** With `CCCCOCCO` as the molecule, how does the outcome read?
**A.** inactive

**Q.** With `COCC(C)O` (stereo not given) as the molecule, how does the outcome read?
**A.** inactive

**Q.** With `CCCOc1sc(C(=O)N2CCC(c3cc(CN)ccc3F)CC2)c(C)c1Br` as the molecule, how does the outcome read?
**A.** inactive

**Q.** Which outcome does the source give for `O=C(O)c1ccccc1C(c1ccc(O)cc1)c1ccc(O)cc1` here?
**A.** inactive

**Q.** With `OCCC(F)(F)C(F)(F)C(F)(F)C(F)(F)C(F)(F)C(F)(F)C(F)(F)C(F)(F)F` as the molecule, how does the outcome read?
**A.** inactive

**Q.** With `COCC(C)OCC(C)O` (stereo not given) as the molecule, how does the outcome read?
**A.** inactive

**Q.** With `CN1CCN(c2ccccc2/C=C2\SCCN(c3ccc(Cl)c(Cl)c3)C2=O)CC1` as the molecule, how does the outcome read?
**A.** inactive

**Q.** With `CC1=C(/C=C/C(C)=C/C=C/C(C)=C/C(=O)O)C(C)(C)CCC1` as the molecule, how does the outcome read?
**A.** inactive

**Q.** With `Nc1cccc2c(N)cccc12` as the molecule, how does the outcome read?
**A.** inactive

**Q.** With `CC(C)CCCCCCOC(=O)CCCCC(=O)OCCCCCCC(C)C` as the molecule, how does the outcome read?
**A.** inactive

**Q.** Which outcome does the source give for `CCCCCCCCCCCCc1ccccc1S(=O)(=O)O` here?
**A.** inactive

**Q.** Which outcome does the source give for `CC(C)(C)c1ccc(O)c(C(C)(C)C)c1` here?
**A.** inactive

**Q.** For `COC(=O)CCCCC(=O)OC`, which outcome is on record?
**A.** inactive

**Q.** With `CC(C)(C)c1cc(C(C)(C)C)c(O)c(C(C)(C)C)c1` as the molecule, how does the outcome read?
**A.** inactive

**Q.** For `CCCCCCCCC(=O)O`, which outcome is on record?
**A.** inactive

**Q.** With `CCCCC(CC)COC(=O)CCCCC(=O)OCC(CC)CCCC` (stereo not given) as the molecule, how does the outcome read?
**A.** inactive

**Q.** For `c1ccc2c(c1)ccc1ccccc12`, which outcome is on record?
**A.** inactive
